# Assay results taken from PubChem BioAssay AID1066 (SRMLSC, 2008).
# Out of some 190,000 compounds screened, about 790 (0.42%) were called active. This excerpt belongs to a sample that is enriched for actives. Unmarked numbers belong to inactive results.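 Rule for the calls: active = inhibition above a set limit, the median over all tested compounds plus 3 SD (cut at about 9.5% in these data); inconclusive = no clear call, values can overlap the other calls; inactive = the rest.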
# Tested on: HMG-CoA reductase (Enterococcus faecalis, mvaE)
# Assay: inhibitors of E. faecalis class II HMGR, primary screen, biochemical, Enterococcus faecalis (AID 1066);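 note: enzyme runs in reverse so mevalonate oxidation gives rising NADPH absorbance; 0% = complete reaction with DMSO and 100% = background rate lacking mevalonate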
# Settings: purified E. faecalis HMGR, NADPH absorbance 340 nm kinetic; at 10 µM; hits give high values
row,SMILES,inhibition
1,COc1cc(NC(=O)c2ccccc2NS(=O)(=O)c2ccc(Cl)s2)cc(OC)c1,-0.12%
2,O=C(COc1cccc(F)c1)Oc1ccc(C(=O)c2ccccc2)cc1,11.7% (active)
3,O=C(Nc1cccnc1)c1ccc(Cl)cc1[N+](=O)[O-],-3.45%
4,CCOC(=O)C1(O)CC(C)=NN1C(=O)c1cccc(Br)c1 (centres undefined),16.5% (active)
5,CC1CCCCC1NC(=O)COC(=O)Cc1ccc(Br)cc1 (centres undefined),-8.55%
6,CCN(C(=O)COc1cccnc1[N+](=O)[O-])C1CCS(=O)(=O)C1 (centres undefined),1.64%
7,Cc1ccc(CN2CCN(Cc3cccc(C)n3)CC2CCO)cc1 (centres undefined),-2.73%
8,CC(=O)NS(=O)(=O)c1ccc(NC(=O)/C=C/c2ccccc2Cl)cc1,4.83%
9,COc1cccc(Cn2cnc3c([N+](=O)[O-])c(C)c(C)cc32)c1,-3.58%
10,Cc1ccc(C(=O)NCC(=O)O)s1,-1%
11,C/[N+]([O-])=C\c1ccc([N+](=O)[O-])o1,11% (active)
12,CCc1ccc(NC(=O)Nc2ccncc2)cc1,-0.38%
13,COc1ccc(C2C(C#N)=C(N)N(c3ncn[nH]3)C3=C2C(=O)CCC3)cc1 (centres undefined),3.99%
14,CCCCc1ccc(NC(=S)NCCCN2CCOCC2)cc1,9.74% (active)
15,COc1cc(Cl)c(C)cc1NC(=O)[C@@H]1CCCN1C(=O)c1cccs1,-6.68%
16,Cc1cccc(C(=O)NCCCN2CCCC2=O)c1,-2.71%
17,COCc1c(N)c(C)nc(Cl)c1C#N,-1.22%
18,CCn1c(/C=C/c2ccc([N+](=O)[O-])o2)nc2ccccc2c1=O,-2.94%
19,O=C(Nn1cnc2ccccc2c1=O)c1ccc([N+](=O)[O-])cc1Cl,-1.28%
20,Cc1ccc2nc(Nc3ncc4c(n3)CC(C)(C)CC4=O)nc(C)c2c1,-0.8%
21,CC1CC(=S)Nc2ccccc2N1Cc1ccccc1 (centres undefined),-4.09%
22,CCc1ccc(CN2C(=O)c3ccccc3C2C(=O)NCC2CCCO2)cc1 (centres undefined),-2.1%
23,COc1ccccc1CC(NC(C)=O)C(=O)NC1CCN(C(=O)Nc2ccccc2Cl)CC1 (centres undefined),-1.31%
24,Cc1ccc(S(=O)(=O)N2CCOCC2)cc1NC(=O)CSc1nnc(N)s1,-3.38%

row,SMILES,inhibition
1,NC(=O)COc1ccc(C23CC4CC(CC(C4)C2)C3)cc1,6.59%
2,CCOC(=O)C1CCN(C(=O)/C=C/c2cc(OC)c(OC)c(OC)c2)CC1,-1.76%
3,N#C/C(=C1\CCCN1)c1nc(-c2ccccc2)cs1,-5.6%
4,CC(OC(=O)CCc1nc(=O)c2ccccc2n1C)C(=O)NCc1ccc2c(c1)OCO2 (centres undefined),2.38%
5,C/C(=N\OCC(=O)Nc1ccc(Br)cc1)c1cccs1,-3.94%
6,Cc1cc(C)c2nc(-c3cccnc3)cc(C(=O)Nc3ccc(S(=O)(=O)Nc4onc(C)c4C)cc3)c2c1,-2.12%
7,O=C(/C=C/c1ccccc1Cl)Nc1ccc(S(=O)(=O)Nc2ncccn2)cc1,9.55% (active)
8,Cc1cc(C(=O)COC(=O)C2CC2)c(C)n1-c1ccc(F)cc1,2.01%
9,O=C(Cn1cnc([N+](=O)[O-])n1)NCCc1ccccc1,3.82%
10,CCOC(=O)c1c(NC(=O)c2cccs2)sc(C)c1C,0.72%
11,CCOc1ccc(Nc2nc(Cc3nnc(SCC(=O)c4ccc(C)cc4)o3)cs2)cc1,-4.07%
12,CCc1cc(CNC(=O)CC2C(=O)NCCN2CC2CCCCC2)on1 (centres undefined),1.73%
13,COc1ccc(-n2c(O)c(C=NCC(c3ccco3)N3CCCC3)c3ccccc3c2=O)cc1OC (centres undefined),3.15%
14,CCN=C1S/C(=C\c2cc(Br)ccc2OCC(=O)OCC)C(=O)N1CC,-2.47%
15,NS(=O)(=O)c1ccc(N2C(=O)C3C4CC(C(Br)C4Br)C3C2=O)cc1 (centres undefined),81.6% (active)
16,CCCC(=O)Nc1cccc(NC(=S)NC(=O)C(C)Oc2ccc(Cl)cc2Cl)c1 (centres undefined),-6.26%
17,Cc1nc2sc3c(c2c(=O)n1NC(=O)CCl)CCCC3,-4.51%
18,O=C1c2ccccc2C(=O)N1CCC(O)C[N+](=O)[O-] (centres undefined),14.4% (active)
19,Cc1ccc(Cl)c(NC(=O)CN(C)CC(=O)Nc2ccc(F)c(F)c2F)c1Cl,-3.18%
20,Cc1ccc(NC(=S)NCCN2CCOCC2)cc1,-1.8%
21,O=C(CCN1C(=O)c2ccccc2C1=O)NNC(=O)c1ccc(Cl)cc1Cl,-5.06%
22,Cc1ccc(N2C(=O)C3CC3C2=O)cc1 (centres undefined),-5.05%
23,COc1ccc(CCCc2nnc(SCc3nc4ccccc4c(=O)[nH]3)n2C)cc1,4.13%
24,COC(=O)c1ccc(-n2cnc3ccccc32)nc1,-2.82%

row,SMILES,inhibition
1,CC(=O)N1CCN(S(=O)(=O)c2ccc(C)c([N+](=O)[O-])c2)C1C(C)C (centres undefined),15.5% (active)
2,NNC(=O)C1CC(O)CN1S(=O)(=O)c1ccc(Cl)cc1 (centres undefined),-8.75%
3,COc1ccc(NC(=O)c2sc(N)nc2-c2ccccc2)cc1,3.25%
4,CC(=O)N/C(=C/c1ccc(OC(F)F)cc1)C(=O)O,0.04%
5,O=C(CCN1c2ccccc2Sc2ccccc21)Nc1ccccc1,-1.11%
6,COc1ccc(OC)c(-c2csc(NC(=O)C3=NNC(=O)CC3)n2)c1,-3.44%
7,O=C1c2ccccc2NC(c2ccccn2)N1NS(=O)(=O)c1ccccc1 (centres undefined),-5.78%
8,CC(=O)Oc1ccccc1C1=NN(C(C)=O)C(c2ccccc2)C1 (centres undefined),-1.75%
9,COc1cc(/C=C2/C(=O)ON=C2C)ccc1OCc1cccc(F)c1,15.9% (active)
10,CCN(C(=O)c1ccc(Br)cc1)c1ccccc1,-0.76%
11,COc1ccc(C(=O)Nc2ccccc2C(=O)N/N=C/c2ccccc2OC)cc1,-0.76%
12,CC(=O)Nc1ccc(C(=O)CSc2nnc(Cc3ccccc3)o2)cc1,20.1% (active)
13,COc1cccc(CC2(CO)CCN(Cc3cnc(-c4cccc(C)c4)nc3)CC2)c1,10.2% (active)
14,Cc1[nH]c2ccccc2c1/C=C(/C#N)C(=O)NC(C)C,-0.57%
15,CCCOCC(O)CC(CC)C(=O)NNC(=S)Nc1ccccc1 (centres undefined),-0.14%
16,O=C(c1ccccc1)c1ccc(OC(=O)N2CCCC2)cc1,-3.15%
17,O=C(CCc1[nH]c2ccccc2c1Sc1ccccc1)N(CCO)CCO,-1.48%
18,O=C(COC(=O)CNS(=O)(=O)c1ccccc1)NC12CC3CC(CC(C3)C1)C2,-0.89%
19,CCNC(=O)N1c2ccccc2Sc2ccccc21,-0.32%
20,CCc1ccc(C(=O)OCC(=O)NCC(F)(F)F)cc1,-8.47%
21,Cc1cccc(OCC(=O)Nc2ccccc2F)c1,-6.74%
22,CCOC(=O)c1sc(NC(=O)COc2ncnc3ccccc23)c(C(=O)OCC)c1C,3.4%
23,O=C(/C=C/c1ccc(Cl)cc1)Nc1ccc(S(=O)(=O)Nc2ncccn2)cc1,1.98%
24,CSCCC(Nc1ccc(S(=O)(=O)N2CCOCC2)cc1[N+](=O)[O-])C(=O)OCC(=O)N(C(C)C)C(C)C (centres undefined),-4.18%

row,SMILES,inhibition
1,N#CC(=C1CCCC1)c1nc(-c2ccc(Cl)cc2)cs1,25.7% (active)
2,FC(F)Oc1ccccc1NC(=S)Nc1cccc(Cl)c1Cl,-10.5%
3,O=C(CSc1nnc(Cn2cnc3ccccc32)o1)c1ccccc1,-2.99%
4,O=C(Nc1ccccc1)N1CCN(C(=O)Nc2ccccc2)CC1,-2.68%
5,CCc1cccc(C)c1NC(=O)COC(=O)Cc1ccsc1,0.78%
6,CCOc1cc(-c2cc(-c3ccc(OC)cc3)nc(N)c2C#N)ccc1O,-5.02%
7,COc1cc(/C=C2/C(=O)ON=C2C)ccc1OCc1ccccc1F,-4.22%
8,CCOC(=O)C1(Cc2cccc(OC)c2)CCN(C(C)CC(C)(C)O)CC1 (centres undefined),-0.39%
9,S=C(NCCc1ccccc1)NCc1ccccc1Cl,1.49%
10,COC(=O)C1=C(C)N(c2ccc(C)cc2)/C(=C/c2ccc(O)cc2)C1=O,1.84%
11,Cc1ccc(SCCC(=O)NCc2ccccn2)cc1,1.33%
12,O=C(Oc1cccc(NC2=NS(=O)(=O)c3ccccc32)c1)c1ccncc1,13.3% (active)
13,COc1cc(/C=N/n2c(C)n[nH]c2=S)ccc1OCc1ccccc1,5.27%
14,C=CCN(CC=C)CCOc1ccccc1[N+](=O)[O-],-2.7%
15,C/C(=N\NC(=O)NC1CCCCC1)c1ccc(OC(F)F)cc1OC(F)F,-0.33%
16,COc1ccccc1C(=O)NNC(=O)c1ccc(NC(=O)c2ccccc2)cc1,15.3% (active)
17,CC(C)(C)NC(=O)CN(C(=O)c1csnn1)c1ccccc1-c1ccccc1,3.37%
18,CN(CC(=O)Nc1ccccc1F)CC(=O)Nc1ccccc1Br,9.9% (active)
19,CC(C)(C)N(CC#CCC(O)(c1ccccc1)C1CCCC1)CCO (centres undefined),-1.31%
20,CCOc1ccc(NC(=O)N2CCN(CC)CC2)cc1,-2.53%
21,Cc1onc(C(=O)NN)c1C(=O)N1CCN(C(c2ccccc2)c2ccccc2)CC1,-0.47%
22,Cc1cc(NC(=O)CSc2nc3c(cc2C#N)CCCCC3)no1,-2.85%
